Out of some 5,500 compounds screened, about 2,000 (36%) were called active. Roughly 18% stayed inconclusive and do not appear here. Cut-off read from the data, not from the text of the source: active = normalized growth mostly below about 0.91 (no sharp cut-off); inconclusive = no clear call, values can overlap the other calls; inactive = mostly above about 0.92. Some of the results follow.
Test: chemical genetic growth profiling, strain panel (AID 1159580);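 note: tested at 20 µM; growth read once vehicle control cultures reached saturation at 30 °C; 1 = growth at the plate median or of vehicle wells; lower values mean less growth of the strain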
Details: growth OD

Measured: normalized growth

CCCCCCC(C)OC(=O)COc1ccc(Cl)cc1Cl (configuration not stated)
inactive: S. cerevisiae deletion strains, locus YJR075W, strain HOC1, hits give low values 0.931 | S. cerevisiae deletion strains, locus YKL009W, strain mrt4, hits give low values 0.992 | S. cerevisiae deletion strains, locus YKL068W, hits give low values 0.998 | S. cerevisiae deletion strains, locus YKL085W, strain MDH1 (second series), hits give low values 0.984 | S. cerevisiae deletion strains, locus YKL085W, strain MDH1, hits give low values 0.984 | S. cerevisiae deletion strains, locus YKL160W, strain elf1, hits give low values 0.996 | S. cerevisiae deletion strains, locus YKL190W, strain CNB1, hits give low values 0.997 | S. cerevisiae deletion strains, locus YKR001C, strain vps1, hits give low values 0.998 | S. cerevisiae deletion strains, locus YKR026C, strain gcn3, hits give low values 0.989 | S. cerevisiae deletion strains, locus YKR091W, strain srl3, hits give low values 0.993 | S. cerevisiae deletion strains, locus YLL001W, strain dnm1, hits give low values 0.991 | S. cerevisiae deletion strains, locus YLL026W, hits give low values 0.986 | S. cerevisiae deletion strains, locus YLL041C, strain sdh2, hits give low values 0.994 | S. cerevisiae deletion strains, locus YLR027C, strain aat2, hits give low values 0.995 | S. cerevisiae deletion strains, locus YLR039C, strain RIC1, hits give low values 0.893 | S. cerevisiae deletion strains, locus YLR058C, strain SHM2, hits give low values 0.996 | S. cerevisiae deletion strains, locus YLR102C, strain apc9, hits give low values 1 | S. cerevisiae deletion strains, locus YLR113W, strain HOG1, hits give low values 0.961 | S. cerevisiae deletion strains, locus YLR221C, strain rsa3, hits give low values 0.989 | S. cerevisiae deletion strains, locus YLR258W, strain gsy2, hits give low values 0.981 | S. cerevisiae deletion strains, locus YLR262C, strain YPT6 (second series), hits give low values 0.971 | S. cerevisiae deletion strains, locus YLR262C, strain YPT6, hits give low values 0.983 | S. cerevisiae deletion strains, locus YLR268W, strain sec22, hits give low values 0.997 | S. cerevisiae deletion strains, locus YLR320W, strain mms22, hits give low values 0.982 | S. cerevisiae deletion strains, locus YLR330W, strain CHS5, hits give low values 0.992 | S. cerevisiae deletion strains, locus YLR342W, strain FKS1 (second series), hits give low values 1.01 | S. cerevisiae deletion strains, locus YLR342W, strain FKS1, hits give low values 0.987 | S. cerevisiae deletion strains, locus YLR357W, strain rsc2, hits give low values 1.01 | S. cerevisiae deletion strains, locus YLR370C, strain arc18, hits give low values 0.994 | S. cerevisiae deletion strains, locus YLR371W, strain rom2, hits give low values 0.997 | S. cerevisiae deletion strains, locus YLR384C, strain iki3, hits give low values 0.993 | S. cerevisiae deletion strains, locus YLR418C, strain cdc73, hits give low values 0.965 | S. cerevisiae deletion strains, locus YML016C, strain PPZ1, hits give low values 0.997 | S. cerevisiae deletion strains, locus YML032C, strain rad52, hits give low values 1.01 | S. cerevisiae deletion strains, locus YML120C, strain ndi1, hits give low values 0.983 | S. cerevisiae deletion strains, locus YML124C, strain tub3, hits give low values 0.998 | S. cerevisiae deletion strains, locus YMR058W, strain fet3, hits give low values 0.994 | S. cerevisiae deletion strains, locus YMR078C, strain ctf18, hits give low values 1.01 | S. cerevisiae deletion strains, locus YMR125W, strain sto1, hits give low values 0.983 | S. cerevisiae deletion strains, locus YMR129W, hits give low values 0.994 | S. cerevisiae deletion strains, locus YMR205C, strain PFK2, hits give low values 0.968 | S. cerevisiae deletion strains, locus YMR223W, strain ubp8, hits give low values 0.989 | S. cerevisiae deletion strains, locus YMR231W, strain pep5, hits give low values 0.993 | S. cerevisiae deletion strains, locus YMR263W, strain SAP30, hits give low values 0.984 | S. cerevisiae deletion strains, locus YMR307W, strain GAS1, hits give low values 0.869 | S. cerevisiae deletion strains, locus YNL067W, strain RPL9B, hits give low values 0.985 | S. cerevisiae deletion strains, locus YNL071W, strain lat1, hits give low values 0.982 | S. cerevisiae deletion strains, locus YNL128W, strain TEP1, hits give low values 0.987 | S. cerevisiae deletion strains, locus YNL153C, strain GIM3, hits give low values 0.996 | S. cerevisiae deletion strains, locus YNL183C, strain NPR1, hits give low values 0.96 | S. cerevisiae deletion strains, locus YNL209W, strain ssb2, hits give low values 0.995 | S. cerevisiae deletion strains, locus YNL233W, strain BNI4, hits give low values 0.989 | S. cerevisiae deletion strains, locus YNL248C, strain rpa49, hits give low values 0.984 | S. cerevisiae deletion strains, locus YNL250W, strain rad50, hits give low values 1 | S. cerevisiae deletion strains, locus YNL271C, strain bni1, hits give low values 1 | S. cerevisiae deletion strains, locus YNL298W, strain CLA4, hits give low values 1 | S. cerevisiae deletion strains, locus YNL307C, strain MCK1, hits give low values 0.993 | S. cerevisiae deletion strains, locus YNL322C, strain KRE1 (second series), hits give low values 0.992 | S. cerevisiae deletion strains, locus YNL322C, strain KRE1, hits give low values 0.992 | S. cerevisiae deletion strains, locus YNR049C, strain mso1, hits give low values 0.984 | S. cerevisiae deletion strains, locus YNR052C, strain pop2, hits give low values 1.01 | S. cerevisiae deletion strains, locus YOL006C, strain TOP1, hits give low values 0.905 | S. cerevisiae deletion strains, locus YOL012C, strain htz1 0.707 | S. cerevisiae deletion strains, locus YOL147C, strain pex11, hits give low values 1 | S. cerevisiae deletion strains, locus YOR001W, strain rrp6, hits give low values 0.995 | S. cerevisiae deletion strains, locus YOR061W, strain CKA2, hits give low values 0.981 | S. cerevisiae deletion strains, locus YOR069W, strain VPS5, hits give low values 0.979 | S. cerevisiae deletion strains, locus YOR070C, strain gyp1, hits give low values 0.985 | S. cerevisiae deletion strains, locus YOR080W, strain dia2, hits give low values 0.995 | S. cerevisiae deletion strains, locus YOR083W, strain WHI5, hits give low values 0.999 | S. cerevisiae deletion strains, locus YOR106W, strain vam3, hits give low values 0.958 | S. cerevisiae deletion strains, locus YOR136W, strain idh2, hits give low values 1.01 | S. cerevisiae deletion strains, locus YOR144C, strain elg1, hits give low values 1.01 | S. cerevisiae deletion strains, locus YOR184W, strain ser1, hits give low values 0.991 | S. cerevisiae deletion strains, locus YOR231W, strain MKK1, hits give low values 1.04 | S. cerevisiae deletion strains, locus YOR265W, strain rbl2, hits give low values 0.991 | S. cerevisiae deletion strains, locus YOR270C, strain vph1, hits give low values 0.953 | S. cerevisiae deletion strains, locus YOR290C, strain snf2, hits give low values 0.995 | S. cerevisiae deletion strains, locus YOR316C, strain cot1, hits give low values 1 | S. cerevisiae deletion strains, locus YPL051W, strain arl3, hits give low values 0.989 | S. cerevisiae deletion strains, locus YPL055C, strain LGE1, hits give low values 0.94 | S. cerevisiae deletion strains, locus YPL078C, strain atp4, hits give low values 0.988 | S. cerevisiae deletion strains, locus YPL106C, strain sse1, hits give low values 1.01 | S. cerevisiae deletion strains, locus YPL240C, strain hsp82, hits give low values 1 | S. cerevisiae deletion strains, locus YPL241C, strain CIN2, hits give low values 0.995 | S. cerevisiae deletion strains, locus YPL256C, strain CLN2, hits give low values 1.01 | S. cerevisiae deletion strains, locus YPR119W, strain clb2, hits give low values 1 | S. cerevisiae deletion strains, locus YPR141C, strain kar3, hits give low values 0.995 | S. cerevisiae deletion strains, locus YPR163C, strain tif3, hits give low values 1.01 | S. cerevisiae deletion strains, locus YPR167C, strain met16, hits give low values 1 | S. cerevisiae deletion strains, strain wtn01, hits give low values 1 | S. cerevisiae strains, strain wild type, hits give low values 0.981
